Cycloheximide cs = Cycloheximide Counterscreen for Small Molecule Inhibitors of Shiga Toxin; cell reporter, cycloheximide protein synthesis inhibition counterscreen; max response, %; actives 12% (n = 300,000); in the data active means max response mostly above about 13%, no sharp cut-off; inactive means mostly below about 14%; further: read at 38.3 µM for the half of the compounds with a filed dose; 0% is about no effect
Pf growth 48h = Primary qHTS for delayed death inhibitors of the malarial parasite plastid, 48 hour incubation; P. falciparum luciferase growth in erythrocytes, 48 h; Potency, µM (titrated, usually from 28.7 µM), for inactives: at the highest dose activity change, negative = inhibition, usual class: inhibitors; actives 5.9% (n = 310,000); AID 504832, 2011; further: potency means the concentration at half of the fitted maximal effect; on the % scale 0 is the no-effect control and ±100 the full control effect
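First compound was added to culture medium, then infected red cells at 0.1% parasitemia and 2% hematocrit (final). After incubation at 37 C under 5% CO2, luciferase detection reagent was dispensed and light output recorded.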
NS1 inh = qHTS Assay for Inhibitors of Influenza NS1 Protein Function; Potency, µM (titrated, usually from 46.1 µM), inactives show at the highest dose activity, positive = more growth; actives 0.4% (n = 270,000); calls by dose curve; further: potency means the concentration at half of the fitted maximal effect; actives are rising curves; nearly all actives have a fitted effect of over 50% in size
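OD600 was taken as the measure of yeast growth restored by compound in an NS1-expressing S. cerevisiae strain. Cells had been washed out of glucose medium and diluted 1:100 into galactose -URA medium, pH 6.0.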
SARS PLP yeast = qHTS of Yeast-based Assay for SARS-CoV PLP; actives 0.19% (n = 330,000); S. cerevisiae expressing SARS-CoV PLpro, growth rescue; AID 485353, 2010; Potency, µM (doses to about 32.9 µM), inactives show at the top dose activity, positive = growth rescue, usual class: activators; calls by dose curve; further: potency means the concentration at half of the fitted maximal effect; 0% is about no effect; nearly all actives have a fitted effect of over 55% in size
Shiga inhibitor = A qHTS for Small Molecule Inhibitors of Shiga Toxin; actives 9.2% (n = 290,000); inhibition, % at 38.7 µM; Vero cells, Shiga toxin protein synthesis inhibition reporter; in the data active means inhibition mostly above about 28%, no sharp cut-off; inactive means mostly below about 43%; further: 0% is about no effect
Pf growth 96h = Primary qHTS for delayed death inhibitors of the malarial parasite plastid, 96 hour incubation; Potency, µM (series often up to 28.7 µM), for inactives: at the highest dose activity change, negative = inhibition, actives largely listed as inhibitors; P. falciparum luciferase reporter growth, 96 h; actives 6.9% (n = 320,000); further: potency means the concentration at half of the fitted maximal effect; on the % scale 0 is the no-effect control and ±100 the full control effect
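Luminescence readout: decreased luciferase signal marks inhibited growth of reporter-expressing P. falciparum in infected red cells (2% hematocrit, 0.05% parasitemia final), exposed to compound two generations (96 h, 37 C, 5% CO2).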
Starred values were filed as active, the others as inactive; ? = inconclusive; . = no result given; [ ] = remark or other dose. Sampled rows, rich in hits. Any-hit rate of the full collection: about 21%. Unless noted, the call rests on the fitted dose curve; in most records, active means well fitted inhibition curve with a large enough effect; inconclusive means small, poorly fitted or top-dose-only effect, or another doubt; inactive means no such curve, though single readings can be large or run the other way.

SMILES	Cycloheximide cs	Pf growth 48h	NS1 inh	SARS PLP yeast	Shiga inhibitor	Pf growth 96h
COc1ccc(NC(=O)CCC(=O)c2cc(C)sc2C)cc1	.	9%	.	1%	.	47%
COCCN(C(=O)COC(=O)/C(=C/c1ccccc1)NC(C)=O)c1c(N)n(Cc2ccccc2)c(=O)[nH]c1=O	-2	5%	-1%	-4%	-4	10%
O=C(NC1CCCCCCC1)c1ccc(Br)o1	25*	5%	-32%	-4%	84*	55%
COC(=O)Cc1ccc(NC(=O)c2ccc(C(C)(C)C)cc2)cc1	1	.	-83%	-11%	-6	?
O=C(Nc1sc(-c2ccccc2)cc1C(=O)O)c1ccccc1	35*	45%	-85%	-7%	52*	258%
CO/N=C/NC(=O)C1=NOC(CNc2ncc(C(F)(F)F)cc2Cl)C1 (stereo not drawn)	1	7%	12%	.	-10	4%
O=C(Nc1ccc2nc3ccccc3nc2c1)c1ccccc1	40*	107%	-9%	-56%	25*	-2%
O=C(NCCN1CCOCC1)c1ccc2c(c1)N(Cc1c(F)cccc1Cl)C(=O)c1ccccc1S2	-5	13µM*	.	-1%	-19	9.3µM*
NC(=O)N/N=C/C=C/c1ccccc1	-2	11%	-2%	-1%	51	?
O=C(NC(=S)Nc1ccccn1)c1cc(-c2ccccc2)nc2ccccc12	0	23%	60%	7%	33	-28%
O=C(NC1CCCCCC1)c1ccc(Br)o1	13	40%	-16%	0%	38	37%
COc1ccc(Cl)cc1NC(=O)CN1C(=O)NC(Cc2c[nH]c3ccccc23)C1=O (stereo not drawn)	.	.	.	1%	.	.
COCCNc1nc2nonc2nc1N(C)Cc1cccc2cnccc12	-2	-14%	0%	-1%	-6	5%
Cc1cccc(C)c1OCc1cc(C(=O)N2CCN(c3ccc(F)cc3)CC2)no1	52*	40%	0%	-3%	109*	?
CC(=O)c1ccc(OCCCC(=O)N(CCC2=CCCCC2)c2c(N)n(Cc3ccccc3)c(=O)[nH]c2=O)cc1	.	?	.	-2%	.	?
COc1cc(SC)ccc1C(=O)Nc1nc(C)cc(C)n1	-2	43%	-21%	-2%	-1	?
O=C(NCCOc1cccc2cccnc12)c1cccs1	22	11%	.	0%	46*	-13%[5.75 µM]
COc1ccccc1/C=C/C=N/n1c(-c2ccccn2)n[nH]c1=S	34*	74%	15%	2%	64*	78%
COc1ccccc1N1CCN(S(=O)(=O)c2c(C)[nH]c(C)c2C(=O)N2CCCCC2)CC1	-2	-13%	5%	1%	-5	0%
Cc1nc2ncnn2c(C)c1CCC(=O)NC(C)CCc1ccco1 (stereo not drawn)	-3	10%	?	-7%	-24	12µM*
CCOC(=O)c1cnc2c(cnn2C)c1NCCCn1ccnc1	-3	17%	5%	0%	-10	34%
O=C(CCCN1C(=O)/C(=C/c2ccccc2Cl)SC1=S)NNC(=O)c1ccccc1	-8	?	-6%	8%	-11	1.9µM*
Cc1ccc(OCC(=O)N/N=C/c2ccc([N+](=O)[O-])o2)cc1	12	10µM*	-21%	-20%	-5	?
COc1ccc(/C=N/n2c(N)c(S(=O)(=O)c3cccs3)c3nc4ccccc4nc32)cc1OC	-2	2.9µM*	5%	2%	-16	.
COc1ccccc1/C=C1\NC(=S)N(CC2CCCO2)C1=O (stereo not drawn)	27*	.	-7%	-21%	40	7%
SMILES	Cycloheximide cs	Pf growth 48h	NS1 inh	SARS PLP yeast	Shiga inhibitor	Pf growth 96h
Cn1cc(S(=O)(=O)NC2CCCCC2)c(=O)n(C)c1=O	.	10%	.	-4%	.	7%
O=C(NCc1ccccc1CN1CCCC1)c1cccc(N2CCCC2=O)c1	.	?	.	0%	.	4.1µM*
CCOC(=O)C(CO)(NC(C)=O)C(=O)OCC	-2	5%	-3%	?	-15	0.93µM*
CCCn1c(SC(C(=O)Nc2cccc(OC)c2)c2ccccc2)nc2ccccc2c1=O (stereo not drawn)	-2	0%	15%	-7%	-15	0%
COc1ccc(-c2cn3c(C)c(C(=O)N4CCc5ccccc5C4)sc3n2)cc1	-5	-7%	-26%	-17%	-3	?
OCCCN=c1cc(-c2ccccc2)oc2ccc(Cl)cc12	35*	.	-15%	18%	97*	?
CC(C)CCN1CCN(Cc2cnc(N3CCCC3)s2)CC1CCO (stereo not drawn)	-1	-6%	7%	0%	-4	?
COC[C@H]([C@@H](O)[C@@H](O)C(=O)NCC[C@@H](C)c1nc(/C=C/C[C@H]2OC3(C[C@H](O)[C@H]2C)OC([C@@H](C[C@@H](O)[C@@H](C)[C@@H](O)[C@@H](C)/C=C(C)/C(C)=C/C=C/C(C)=C\C#N)OC)[C@@H](OP(=O)(O)O)C3(C)C)co1)N(C)C (stereo partly drawn)	-15	.	.	.	-10	.
Cc1ccc(C(=O)c2ccccc2C(=O)OCC(=O)N2C(C)CCCC2C)cc1 (stereo not drawn)	.	?	.	2%	.	?
O=C(Nc1ccc2c(c1)OCO2)c1cc(-c2cccnc2)nc2ccccc12	16*	0%	3%	-2%	71	?
COc1ccc(NS(=O)(=O)c2c(F)cc(F)c(Cl)c2F)cc1S(=O)(=O)N1CCCCC1	1	-2%	-2%	1%	-12	0%
CC1=NN(C(=O)c2ccoc2C)C(O)(C(F)(F)F)C1 (stereo not drawn)	50*	?	0%	0%	44*	120%
COc1ccc(-c2cn3cccnc3n2)cc1NC(=O)C(C)Oc1ccccc1 (stereo not drawn)	12	13µM*	-4%	?	36	8%
COC(=O)c1ccc(NC(=O)C(=O)N2CCCC2)cc1	38	179%	-5%	-2%	76*	.
COC(=O)C1CCN(c2ccc(Cl)nn2)CC1	14	1.5µM*	2%	0%	26	?
O=[N+]([O-])c1ccccc1OCCN1CCCC1	-2	25%	9%	-12%	23	-98%
Clc1cccc(Nc2nc(-c3cccnc3)cs2)c1	40*	?	-53%	-7%	91*	36%
Cc1ccc(S(=O)(=O)N2CCOCC2)cc1NC(=O)COc1ncnc2ccccc12	7	?	?	4%	-5	0%
COc1ccc(NC(=O)CS(=O)c2ccccc2Cl)cc1 (stereo not drawn)	15*	128%	3%	-2%	36	4%
O=C(Nc1ccccc1)N1CCC(C(=O)N2CCCC(C(F)(F)F)C2)CC1 (stereo not drawn)	-3	?	-9%	0%	26	?
COc1ccccc1Nc1ncc(C(=O)N2CCN(Cc3ccc(OC)c(OC)c3OC)CC2)c2ccccc12	-7	?	.	-6%	7	?

Screening data: PubChem BioAssay, National Center for Advancing Translational Sciences (NCATS)
